Screening data: PubChem, The Scripps Research Institute Molecular Screening Center
An excerpt weighted towards active compounds, which were near 2.6% of everything screened.
PME-1 Maybr inh – inhibitors of human PME-1 in Maybridge library; inhibition, % at 9 µM; 0.5% of 16,000 active; recombinant PME-1, FP-Rh probe fluorescence polarization; Protein phosphatase methylesterase 1 (Homo sapiens), Q9Y570; AID 2291, 2010; in the data active = inhibition above about 30%
NOTCH agonist – agonists of NOTCH signaling. 0.4% of 15,000 active. NOTCH signaling luciferase reporter cells, luminescence. AID 434982, 2010. activation, % at 2.5 µM; in the data active = activation above about 2.2%
Luminol counter – counter-screen for Nox1 inhibitors: inhibitors of luminol chemiluminescence. HRP/luminol/H2O2 chemiluminescence counterscreen. inhibition, % at 6.7 µM. 0.4% of 16,000 active. AID 1823, 2009; note: reference of the scale not given here
TLR4-MyD88 inh – inhibitors of human TLR4-MyD88 binding. Toll-like receptor 4 (Homo sapiens), O00206. Cell-based TLR4-MyD88 binding inhibition assay. inhibition, % at 10 µM. 0.06% of 16,000 active. AID 811, 2007; in the data active = inhibition above about 45%
Nox1 inhibitor – inhibitors of human NADPH oxidase 1 (Nox1). Q9Y5S8. HT29 cells, luminol chemiluminescence ROS. inhibition, % at 6.7 µM. 0.81% of 16,000 active. AID 1792, 2009
OPRK1 antag MB – antagonists of human kappa opioid receptor OPRK1, Maybridge library | Kappa-type opioid receptor (Homo sapiens), P41145 | 0.4% of 16,000 active | inhibition, % at 9 µM | OPRK1 cells, antagonist mode, fluorescence readout | AID 652031, 2013; in the data active = inhibition above about 50%
Target sequence (P41145 whole entry, looked up): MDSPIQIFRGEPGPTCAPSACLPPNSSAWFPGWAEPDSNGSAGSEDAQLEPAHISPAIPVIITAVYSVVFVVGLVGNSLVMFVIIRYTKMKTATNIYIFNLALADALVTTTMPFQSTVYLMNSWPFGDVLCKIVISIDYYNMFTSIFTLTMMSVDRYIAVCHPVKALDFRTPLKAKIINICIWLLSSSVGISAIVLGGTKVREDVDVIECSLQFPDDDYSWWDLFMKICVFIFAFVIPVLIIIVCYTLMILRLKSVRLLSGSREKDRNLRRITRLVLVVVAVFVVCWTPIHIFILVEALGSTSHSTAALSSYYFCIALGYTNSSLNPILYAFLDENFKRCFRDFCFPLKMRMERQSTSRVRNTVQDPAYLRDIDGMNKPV
Active calls of the source: *; / = not tested or not shown. Cut-off read from the data, not from the text of the source, unless noted: active = inhibition above about 75%; inactive = the rest.

SMILES	PME-1 Maybr inh	NOTCH agonist	Luminol counter	TLR4-MyD88 inh	Nox1 inhibitor	OPRK1 antag MB
Cn1nccc1N1C(=O)C2=C(SCCS2)C1=O	5	0	-5	7	16	10
CCOC(=O)C1CCN(c2ccc([N+](=O)[O-])cn2)CC1	-3	0	5	1	-35	4
CCOC(=O)c1ccc(N2CC3CCCCN3C2c2cccc(OC)c2O)cc1 (centres undefined)	3	0	53	-1	3	60*
CCOC(=O)COc1cccc(NC(=O)c2ccccc2Cl)c1	-4	0	3	-17	-14	-15
Cn1c(Sc2ncnc(Sc3nnc(C(F)(F)F)n3C)c2[N+](=O)[O-])nnc1C(F)(F)F	6	0	101*	4	37	-3
C/C=C/C=N/NC(=O)N/N=C/C=C/C	3	3.0*	-3	-6	5	24
Cc1cc(=O)n2ncnc2n1CC(=O)NNC(=S)Nc1ccc(Cl)cc1Cl	1	0	75*	-5	7	-1
O=S(=O)(NCCSCc1ccco1)c1cccc2nonc12	6	-1	-2	4	-11	-12
Cc1cc(C)nc(NS(=O)(=O)c2ccc(NC(=O)c3nccnc3C(=O)O)cc2)n1	-4	0	-1	0	-44	-9
Cc1cc(OCc2ccccc2)ccc1[N+](=O)[O-]	3	2.5*	-2	16	-15	2
COc1cc(-c2n[nH]c(=S)n2-c2ccccc2Cl)cc(OC)c1OC	1	0	95*	-7	-8	3
Cc1ccnc(-n2c(=S)[nH]c3sc(C)c(C)c3c2=O)c1	5	-1	100*	6	46	3
CC(NS(=O)(=O)c1ccc(Oc2c(Cl)cccc2[N+](=O)[O-])cc1)c1ccccc1 (centres undefined)	17	0	2	/	-26	-4
CC(C)c1nc2ccccc2n1C1CC(=O)N(c2ccc(Cl)cc2)C1=O (centres undefined)	1	0	-1	0	-37	/
CCOC(=O)C1CCN(C(=O)c2scc(S(=O)(=O)c3ccc(Cl)cc3)c2C)CC1	7	-1	-4	-6	14	3
COc1cccc(C2Nc3ccccc3C(=O)N2NS(=O)(=O)c2ccc(C)cc2)c1O (centres undefined)	8	0	99*	-6	30	7
O=C(Oc1cccc2[nH]ccc12)c1ccc(C(F)(F)F)cc1	3	-1	0	4	80*	20
N#Cc1ccccc1N1CCOCC1	1	0	-1	-4	-59	-21
C/C=C(\C)C(=O)Nc1nncs1	0	0	0	7	-49	-1
Nc1cc(Cl)c(S(N)(=O)=O)cc1S(=O)(=O)NCc1ccccc1	7	-1	-4	-2	-10	-11
CCOC(=O)COc1cccc([N+](=O)[O-])c1	5	3.0*	-6	-5	-5	3
CCOc1ccccc1Nc1n[nH]c(=S)s1	1	0	6	-13	88*	0
O=C1CC(Nc2ccccc2)C=C1Nc1ccccc1 (centres undefined)	1	1	-4	-7	1	-2
COC(=O)C1=C(Nc2ccc(O)cc2)CSC1	6	0	-19	1	99*	22
O=C(Cc1ccccc1Cl)N/N=C(/C(=O)O)c1ccccc1	38*	0	2	9	-29	4
CC(=O)Nc1ccccc1NC(C)=O	-3	-1	0	2	-24	18
CCOC(=O)c1csc(Nc2ccncc2)n1	1	-1	2	10	-29	11
Cc1ccc2snc(C(N)=O)c2c1	-3	0	5	6	-66	19
COc1ccc(CCNC(=O)c2cccs2)cc1OC	4	-1	-5	2	-10	11
O=C1c2cccc3c([N+](=O)[O-])ccc(c23)C(=O)N1Cc1cccnc1	33*	-1	-4	8	-5	24
